# High-throughput results as filed in PubChem.
# The list is not random: actives were taken first. Their share in the collection is about 4.4%.
# tim10-1 inh: growth inhibitors of tim10-1 mutant yeast, primary screen, luminescence, uHTS; inhibition, % at 20 µM; actives 2.2% (n = 330,000); S. cerevisiae tim10-1 ts strain growth, BacTiter-Glo, 24 h;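 active means inhibition of at least 40%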;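 further: mutant grown at 25 °C; 0% = DMSO wells with yeast and 100% = wells holding no yeast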
# PfHsp90 yeast 2: growth inhibition of PfHsp90-expressing yeast, primary screen, antimalarial PfHsp90 inhibitor project, S. cerevisiae, BacTiter-Glo luminescence, single point, set 2. BacTiter-Glo ATP, 48 h; yeast lacking PDR1 and PDR3 efflux regulators. inhibition, % at 9.4 µM. actives 0.32% (n = 310,000);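 active means every replicate shows inhibition above about 80%, whatever the replicate mean, limit read from the data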;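 further: 0% = DMSO neutral controls and 100% = 20 µM radicicol positive controls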
# SKKanGAS inh: S. pyogenes SKKanGAS growth inhibitors in kanamycin, primary screen, streptokinase expression inhibitor project, SKKanGAS strain, BacTiter-Glo luminescence; 6 h; inhibition, % at 7.5 µM; actives 1.3% (n = 300,000);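 active means mean replicate score, as percent of positive control median, at least 50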;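 further: strain carries kanamycin resistance gene driven by streptokinase promoter and grows in 40 µg/ml kanamycin; loss of luminescence reflects streptokinase promoter inhibition or plain growth inhibition; 0% = median of DMSO wells and 100% = positive control at its reference dose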
# tim23-1 inh: growth inhibitors of tim23-1 mutant yeast, primary screen, luminescence, uHTS; S. cerevisiae tim23-1 growth, BacTiter-Glo luminescence, 24 h; actives 1.3% (n = 330,000); inhibition, % at 20 µM;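 active means growth inhibition of the mutant yeast at or above 50%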;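 further: temperature-sensitive mutant grown at 25 °C; plate controls were DMSO-treated mutant yeast for no effect and medium wells lacking yeast for full effect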
# TIM10 inh: growth inhibitors of isogenic TIM10 control yeast, primary screen, counter-screen for tim10-1 yeast inhibitor project, luminescence, uHTS. S. cerevisiae TIM10 strain growth, BacTiter-Glo luminescence, 24 h. inhibition, % at 10 µM. actives 1.4% (n = 330,000);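 active means inhibition of 40% or more at the single tested concentration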;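 further: wild-type TIM10 isogenic control strain grown at permissive 25 °C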
# Numbers without * were called inactive; i = inactive; x = no result shown.
SMILES,tim10-1 inh,PfHsp90 yeast 2,SKKanGAS inh,tim23-1 inh,TIM10 inh
CC(C)(C)C(=O)C(CO)(Oc1ccc(Cl)cc1)n1cncn1 (centres undefined),-97,89*,4,i,-96
COc1ccc(NC(=S)Nc2nc(CC(=O)Nc3ccccc3OC)cs2)cc1,18,-10,58*,0,9
O=C(O)CCc1cc(I)c(Oc2ccc(O)c(I)c2)c(I)c1,x,x,97*,x,x
CC(=O)c1ccc(OCCCC(=O)NCCc2ccc(C(F)(F)F)cc2)cc1,-2,5,5,13,17
Cc1ccc2ncccc2c1NC(=S)NC(=O)c1ccccc1,35,-1,0,25,10
N#C/C(=N\Nc1ccc(Cl)cc1)C(N)=S,19,-24,97*,40,13
Cc1c(N/N=C(\C#N)C(=O)c2ccccc2)c(=O)n(-c2ccccc2)n1C,x,18,65*,x,x
CC(C)(C)C1CCc2c(sc3ncn(N)c(=N)c23)C1 (centres undefined),1,4,2,12,8
COc1ccc(CSCCNC(=S)Nc2ccccc2)cc1Cl,24,-30,63*,38,28
Cc1noc(C)c1S(=O)(=O)Nc1ccc2c(c1)CC(=O)N([C@H](C)CO)C[C@H](C)[C@H](CN(C)S(=O)(=O)c1ccc(F)cc1)O2,11,-4,x,16,-2
CCC(C)NC(=O)Nc1ccc(Br)cc1 (centres undefined),17,-10,-12,25,-9
CCCCOc1ccc(N2C(=O)C(C)CNC2=S)cc1 (centres undefined),x,-25,x,x,x
CCCCC[n+]1ccn(-c2nc3ccccc3nc2[N-]S(=O)(=O)c2ccc(C)cc2)c1,11,-31,1,4,-1
Cc1ccc(C(=O)CC(=O)c2ccccc2)cc1,12,13,53*,27,9
CCOc1ccc(S(=O)(=O)N2CCC(C(=O)OC(C)C(=O)NC3CCCCC3C)CC2)cc1 (centres undefined),22,0,x,23,7
O=C(Nc1ccccc1Sc1ccccc1)c1ccccc1F,17,15,61*,-11,5
COc1ccc(N2CCN(C(=O)COC(=O)c3ccco3)CC2)cc1,0,-4,-17,-10,-1
O=C(Nc1ccc(N2CCCC2)c(Cl)c1)c1ccc([N+](=O)[O-])o1,x,0,x,x,x
N#Cc1c(N)n(CCc2ccc(F)cc2)c2nc3ccccc3nc12,31,0,-9,17,13
CCCSc1nsc(NC(=O)C(c2ccccc2)c2ccccc2)n1,-8,10,100*,-15,4
Cc1nn(CC(=O)NC2C(=O)N3C(C(=O)O)=C(CSc4nnnn4C)CSC23)cc1Br (centres undefined),5,-6,109*,0,-15
O=[N+]([O-])c1ccc(NN=Cc2ccccc2O)nc1,x,-17,x,x,x
COc1ccc(OCC(=O)OCC(=O)NC2CCCCC2C)cc1 (centres undefined),15,-8,x,16,3
CCn1cc(CNC(=O)c2cccc([N+](=O)[O-])c2)c(C)n1,15,-1,-7,6,-19
